# Source: PubChem BioAssay
# Unmarked numbers belong to inactive results.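 The calls were made as follows, unless noted: active = luciferase signal above three times the same-plate solvent-only control wells; inactive = the rest.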
# Tests used:
# [1] = molecular target: 6-phosphogluconate dehydrogenase, decarboxylating (Homo sapiens) (UniProt P52209); assay: inhibition of human phosphogluconate dehydrogenase – biochemical, recombinant enzyme, NADPH absorbance, primary screen (AID 1159550;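 active = at least 20% inhibition of 6-phosphogluconate dehydrogenase activity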); details: recombinant 6PGD, NADPH absorbance 341 nm; at 10 µM; hits give high values
# Chain of 6-phosphogluconate dehydrogenase, decarboxylating (Homo sapiens) (P52209 whole entry, looked up, the tested form may be a part): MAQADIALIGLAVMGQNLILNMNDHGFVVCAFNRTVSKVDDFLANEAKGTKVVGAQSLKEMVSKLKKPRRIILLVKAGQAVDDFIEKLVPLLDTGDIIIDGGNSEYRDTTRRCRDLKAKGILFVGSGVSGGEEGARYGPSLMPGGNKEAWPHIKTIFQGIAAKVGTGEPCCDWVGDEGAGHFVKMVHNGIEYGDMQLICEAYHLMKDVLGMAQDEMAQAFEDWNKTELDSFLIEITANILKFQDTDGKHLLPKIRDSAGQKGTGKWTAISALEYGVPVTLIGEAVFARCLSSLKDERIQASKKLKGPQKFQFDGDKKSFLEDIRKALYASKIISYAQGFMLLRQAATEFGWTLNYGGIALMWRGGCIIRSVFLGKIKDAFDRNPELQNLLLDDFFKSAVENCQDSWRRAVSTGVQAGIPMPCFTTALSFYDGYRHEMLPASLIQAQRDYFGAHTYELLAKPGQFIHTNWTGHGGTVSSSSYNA
# [2] = molecular target: Mitogen-activated protein kinase 7 (Homo sapiens) (UniProt Q13164); assay: Gal4-ERK5 driven luciferase induction – cell-based, HTS, primary screen (AID 1508626); details: HeLa Gal4-ERK5 transactivation, 18 h, at 5 µM, hits give high values;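 also: luciferase driven by Gal4-ERK5 fusion binding five Gal4 sites before minimal TATA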
# Chain of Mitogen-activated protein kinase 7 (Homo sapiens) (Q13164 whole entry, looked up, the tested form may be a part): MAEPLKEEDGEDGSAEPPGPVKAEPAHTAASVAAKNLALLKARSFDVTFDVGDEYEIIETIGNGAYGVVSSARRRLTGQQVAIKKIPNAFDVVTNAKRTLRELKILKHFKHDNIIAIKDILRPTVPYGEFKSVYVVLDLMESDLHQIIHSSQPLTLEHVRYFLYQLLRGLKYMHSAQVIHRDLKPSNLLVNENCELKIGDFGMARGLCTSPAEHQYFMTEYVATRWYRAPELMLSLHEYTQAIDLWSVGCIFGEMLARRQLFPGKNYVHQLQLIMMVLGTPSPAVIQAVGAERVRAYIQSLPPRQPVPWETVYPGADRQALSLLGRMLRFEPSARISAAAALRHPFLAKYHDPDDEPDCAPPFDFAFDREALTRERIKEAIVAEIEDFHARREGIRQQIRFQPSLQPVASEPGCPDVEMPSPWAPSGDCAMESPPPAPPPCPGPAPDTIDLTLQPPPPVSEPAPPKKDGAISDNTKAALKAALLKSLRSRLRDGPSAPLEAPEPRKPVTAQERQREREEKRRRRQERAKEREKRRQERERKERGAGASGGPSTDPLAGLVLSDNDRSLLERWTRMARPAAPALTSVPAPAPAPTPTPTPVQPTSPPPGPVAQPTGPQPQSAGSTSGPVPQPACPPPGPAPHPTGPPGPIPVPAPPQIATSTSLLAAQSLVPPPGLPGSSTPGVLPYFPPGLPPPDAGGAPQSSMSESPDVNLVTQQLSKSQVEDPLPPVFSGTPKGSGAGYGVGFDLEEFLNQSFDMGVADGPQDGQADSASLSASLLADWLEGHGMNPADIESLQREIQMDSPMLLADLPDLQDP
Structure (SMILES),inhibition [1],luciferase signal [2]
CC1(C)C[C@@H]2C(=O)CC[C@H]3O[C@]3(C)CC[C@H]21,14.4%,44 AU
COc1ccc2c(c1)CC[C@@H]1[C@@H]2CC[C@]2(C)[C@@H](O)CC[C@@H]12,-8.02%,36 AU
COC(=O)[C@@H]1OC(=O)[C@H]2O[C@@]23[C@@]1(C)CCC1[C@@]2(C)CCC(=O)C(C)(C)C2C[C@@H](OC(C)=O)[C@]13C (stereo partly specified),7.3%,40 AU
CC1C2[C@]3(CC[C@H]1C)CCC1(C)[C@@]2(C=CC2[C@@]4(C)CC[C@H](O)C(C)(C)C4CC[C@]21C)OC3=O (stereo partly specified),5.53%,56 AU
C=C1CCC2C(CC2(C)C)C(=C)CC/C1=N/O (stereo unspecified),16.7%,88 AU
CC(=O)OC1CCC2(O)CC1(C)CCC1C2CC1(C)C (stereo unspecified),15.6%,36 AU
CN1CCCC1c1cccnc1 (stereo unspecified),17.4%,56 AU
C[C@H](CCC(=O)O)[C@H]1CC[C@H]2[C@@H]3CC[C@@H]4C[C@H](O)CC[C@]4(C)[C@H]3C[C@H](O)[C@]12C,-3.07%,28 AU
COS(C)(=O)=O,6.76%,124 AU
CC(=O)OCC1(O)CC23CCC4c5ccoc5CCC4(C)C2CCC1C3 (stereo unspecified),4.27%,24 AU
COC(=O)C[C@H]1C(C)(C)[C@@H](OC(C)=O)[C@@H]2CC3C4CC(=O)O[C@@H](c5ccoc5)[C@]4(C)CCC3[C@@]1(C)C2=O (stereo partly specified),7.27%,28 AU
COC(=O)/C(=C1/OC(=O)C(c2ccccc2)=C1O)c1ccccc1,11.9%,68 AU
COc1cc(C)c(C(=O)Oc2cc(C)c(C(=O)O)c(O)c2C)c(O)c1C=O,2.14%,120 AU
CC(=O)OC(C)(C)[C@@H]1Cc2cc3ccc(=O)oc3cc2O1,2.42%,40 AU
CO[C@H]1C=C[C@@]23c4cc5c(cc4CN(C[C@@H]2O)[C@H]3C1)OCO5,13.8%,44 AU
CC(C)=CCC/C(C)=C\CO,6.7%,60 AU
CC1(O)CC2C(CC1O)C2(C)C (stereo unspecified),13.8%,60 AU
CC1(C)CC[C@]2(C)CC[C@]3(C)C(=CC[C@@H]4[C@@]5(C)CC[C@H](O)C(C)(C)[C@@H]5CC[C@]43C)[C@@H]2C1,10.2%,20 AU
COC(=O)c1c(C)cc(OC)cc1O,-8.1%,32 AU
O=c1cccc2cc(O)c(O)c(O)c2c1O,16.8%,60 AU
C[C@@H]([C@H]1OC(C)(C)[C@@H](O)[C@H]1O)[C@@H]1CC[C@]2(C)C3=CC[C@H]4C(C)(C)C(=O)CC[C@]4(C)[C@H]3CC[C@@]12C,4.2%,44 AU
CC(=O)Oc1c(-c2ccccc2)oc2c(CC=C(C)C)c3c(c(OC(C)=O)c2c1=O)C=CC(C)(C)O3,7.48%,40 AU
C[C@@H]1CC[C@H]2C(C)(C)[C@H]3C[C@@]12CC[C@@]3(C)O,1.71%,28 AU
C/C(=C\CO)CCC[C@H](C)CCC[C@H](C)CCCC(C)C,5.74%,72 AU
CC(=O)O[C@@H]1C[C@H]2C(C)(C)[C@@H](O)CC[C@]2(C)[C@H]2CC[C@@]3(C)[C@H](c4ccoc4)OC(=O)[C@H]4O[C@]43[C@@]21C,-6.19%,108 AU
COc1ccc2ccc(=O)oc2c1,6.96%,44 AU
COc1cccc(/C=C/C(=O)O)c1C(C)C,0.939%,24 AU
CC[C@H](CC[C@@H](C)[C@H]1CC[C@H]2[C@@H]3CC=C4C[C@@H](OC(C)=O)CC[C@]4(C)[C@H]3CC[C@]12C)C(C)C,9.08%,36 AU
